HSF1 activator: increases HSF-1 driven luciferase reporter signal; NIH3T3-HGL HSF-1 luciferase reporter, MG132, 8 h; 100% = twice DMSO control signal; activation, % at 9 µM; 300,000 compounds, 1.7% hits; AID 504408;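 active means mean replicate activation of at least 50% with a set share of replicates each reaching 50%; inconclusive means only one of those two conditions met; inactive means mean below 50% and too few replicates reaching it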;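 further: 0% = median of the neutral control wells and 100% = twice that signal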
TWEAK-Fn14 inh: TWEAK-Fn14 signaling inhibition | TWEAK-stimulated Fn14 reporter cells, luciferase luminescence, 8 h | inhibition, % at 10 µM | 360,000 compounds, 2% hits | AID 1159606; in the data active means inhibition above about 50%
HSP90 refold inh: inhibitors of HSP90 luciferase refolding in rabbit reticulocyte lysate; inhibition, % at 5.6 µM; 290,000 compounds, 0.91% hits; luciferase refolding luminescence, 3 h;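 active means inhibition above the screen-wide mean plus 3 SD, computed separately per campaign, cut at about 16% in these data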;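 further: 0% = DMSO wells and 100% = 60 µM geldanamycin wells; inhibitors lower the luminescence because luciferase stays unfolded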
HSF1 inhib: HSF1 inhibition | NIH3T3-HGL HSE-luciferase, MG132-induced, luminescence 8 h; active compounds read low | activity change, negative = inhibition, % at 7.5 µM (by protocol) | 300,000 compounds, 0.77% hits | AID 2098;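 active means more than half of replicate wells show activity change below -50%, luminescence cut by over half; inconclusive means some wells, but at most half, below -50%; inactive means no replicate well below -50%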;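 further: luciferase reports HSF-1 transcriptional activity via heat shock element; 0% = median of DMSO wells and -100% = zero luminescence signal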
EBV LMP1 NFkB: reduces LMP1-driven NF-kappaB luciferase signal. LMP1-induced NF-kappaB luciferase reporter cells, luminescence. inhibition, % at 12.5 µM. 350,000 compounds, 0.69% hits. AID 504558; in the data active means inhibition above about 41%; inconclusive means no clear call, values can overlap the other calls;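 further: 0% = neutral control wells and 100% = reference inhibitor control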
TROY signal inh: TROY signaling inhibition; inhibition, % at 10 µM; AID 1347056; 360,000 compounds, 0.98% hits; Q293 LMP1-TROYcd NF-kB luciferase reporter, 4 h;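 active means compounds whose plate-normalised and pattern-corrected inhibition of the luciferase reporter signal at the single screening dose is 50% or more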
Active calls of the source: *; ? = inconclusive; · = no result shown. Sampled rows, rich in hits. Any-hit rate of the full collection: about 4.7%.

SMILES	HSF1 activator	TWEAK-Fn14 inh	HSP90 refold inh	HSF1 inhib	EBV LMP1 NFkB	TROY signal inh
C#CCn1cc2c(c1-c1ccccc1)c(=O)n(C)c(=O)n2C	·	-1	·	·	5	2
Fc1ccc(-c2nc3ccccc3c3nc4ccccc4n23)cc1	18	58*	-7	-1	3	28
COc1ccc(NC(=O)c2cc3cc(OC)ccc3oc2=N)cc1	-60	12	-2	-53*	5	-46
Cc1ccc(CN(C(=O)Cc2cccs2)C(C(=O)NC2CCCC2)c2ccncc2)cc1 (stereo not given)	16	10	-3	-1	1	4
COc1cc(-c2nc(C(=O)NCC3CCCO3)cc3c2[nH]c2ccccc23)cc(OC)c1OC (stereo not given)	5	59*	0	3	92*	-8
CCOC(=O)NC(=O)/C(C#N)=N\Nc1ccc(Cl)cc1	-7	-1	0	-1	2	-6
O=[N+]([O-])c1ccc(Nc2ccccc2)c2nonc12	-10	30	0	-4	8	11
O=C(COC(=O)COc1ccc(Cl)cc1Cl)Nc1cccnc1Cl	63*	-2	3	13	2	1
COc1ccc(-c2sc3ccc(-c4ccc5c(c4)OCO5)cc3c2-c2ccc(OC)nc2)cc1	·	-13	·	·	-11	-37
COc1ccc(N(CC(=O)NC2CCCCC2)C(=O)c2ccc(C)s2)cc1OC	71*	19	-2	20	-3	1
CCCC[C@@H]1C[C@H]1[C@@H](NC(=O)c1ccco1)c1ccc(Cl)cc1	-84	-5	-1	-82*	11	5
O=C(C1CCN(c2nnc(N3CCCC3=O)s2)CC1)N1CCN(Cc2ccc3c(c2)OCO3)CC1	·	-8	33*	·	5	-13
Cc1ccc([C@H]2N[C@]3(CCCN(Cc4ccc(Cl)cc4)C3=O)[C@H]3C(=O)N(C)C(=O)[C@@H]23)cc1	·	-2	·	·	3	1
NS(=O)(=O)c1ccc(CCNC/C=C/c2ccccc2)cc1	-2	3	5	-6	0	4
C/C=C/c1cccc(-c2nc(C(=O)NC3Cc4ccccc4C3)cc3c2[C@@H](CCO)N(C(C)=O)C3)c1	·	1	·	·	·	6
OCCNc1ncnc2c1ncn2[C@H]1CN(C2CCCC2)C[C@@H](CO)O1	·	11	·	·	·	-5
COC(=O)c1c(NC(=O)c2nc3ccccc3s2)sc2c1CCN(C(C)=O)C2	·	15	-2	·	-9	4
COC(=O)c1ccc(NC(=O)Nc2ccc3c(c2)OCO3)cc1	17	-49	-1	11	-29	-49
CCOC(=O)c1c(N)sc(C(=O)Nc2ccccc2F)c1C	95*	13	5	59	-21	-52
COc1ccc(NC(=O)CNCc2cccs2)c(OC)c1	·	1	·	·	5	-23
CCOC(=O)c1snc(-c2ccc(F)cc2)c1N	59*	-12	-1	18	-25	-74
CC(C1CC1)N(Cc1ccccc1)C(=S)Nc1ccccc1Cl (stereo not given)	3	7	4	7	-3	86*
CSCC[C@H](NC(=O)OC(C)(C)C)C(=O)N/N=C/c1cccc2nccnc12	10	93*	1	-4	-1	17
COCc1nnc(NC(=O)C2CCN(C(=O)c3ccco3)CC2)s1	-1	-2	-1	-5	-3	-8
O=C(c1cc(COc2ccc(F)cc2Cl)on1)N1CCCCCC1	60*	-22	-1	46	-19	-41
SMILES	HSF1 activator	TWEAK-Fn14 inh	HSP90 refold inh	HSF1 inhib	EBV LMP1 NFkB	TROY signal inh
CCCNC(=O)c1nnsc1S(=O)c1ccc(Cl)cc1 (stereo not given)	-96	72*	3	-96*	2	59*
COC(=O)c1cn(NC(=O)c2cc([N+](=O)[O-])ccc2F)c(=O)c2ccccc12	22	68*	-2	-7	86*	9
Cn1cc(Cl)c(C(=O)Nc2nc3ccc(Cl)cc3s2)n1	57*	-3	-2	23	-44	-43
O=C(N/N=C/c1ccc2c(c1)OCO2)c1cc(-c2ccc(F)cc2)nc2ccccc12	-16	6	-1	-8	13	13
CC(C)CC(=NNC(=O)c1ccncc1)c1cc(Cl)ccc1O	·	35	·	·	73*	25
CCOC(=O)c1ccc(NC2=CC(=O)C(=O)c3ccccc32)cc1	-7	19	5	-5	-17	-2
Cc1csc(CN(C)C(=O)CC2C(=O)NCCN2Cc2ccccc2C)n1 (stereo not given)	·	-6	·	·	2	-13

Screening data from PubChem BioAssay.
